Data published in PubChem BioAssay AID493208 (National Center for Advancing Translational Sciences (NCATS), 2011).
The whole screen tested about 44,000 compounds, of which about 340 (0.77%) were called active. Roughly 5% stayed inconclusive and do not appear here. What follows is part of a selection rich in actives, with near analogues and random picks from the rest. A number with no mark means an inactive call. Calls follow the shape of the dose curve; as a rule, active = well fitted inhibition curve with a large enough effect; inconclusive = small, poorly fitted or top-dose-only effect; inactive = flat fitted curve, though single readings scatter.

Test: Acumen qHTS Assay for Inhibitors of the mTORC1 Signaling Pathway in MEF (Tsc2-/-, p53-/-) Cells: Sytravon; also: nearly all actives have a fitted effect of over 50% in size
Settings: phospho-rpS6 immunofluorescence/PI, 24 h; series mostly up to 38.3 µM; activity change, negative = inhibition: at the top concentration
Source text: NIH Molecular Libraries Probe Production Centers Network [MLPCN] NIH Chemical Genomics Center [NCGC] MLPCN Grant: NS059428-01 Assay Submitter (PI): Blenis, John; Hoffman, Greg; Harvard University NCGC Assay Overview: The mammalian target of rapamycin (mTOR) is an intracellular serine/threonine kinase Aberrant regulation of mTOR signaling plays a causative role in a number of human diseases, including cancer, benign tumors such as lymphangioleiomyomatosis (LAM) and Tuberous Sclerosis Complex (TSC), and metabolic diseases such as diabetes and obesity. This project aims to identify inhibitors of ribosomal protein S6 (rpS6) phosphorylation. The phosphorylation of rpS6 is a key event downstream of mTOR activation. The assay uses a phospho-specific antibody of phospho-rpS6 to detect inhibitors of mTOR activation. Mutations in the Tsc1 and Tsc2 genes are the underlying genetic lesions responsible for TSC, causing constitutive activation of the mTORC1 pathway and leading to profound effects on cell metabolism. Aberrant metabolism in cancer has recently received significant attention as a target to develop therapeutic agents in the treatment of cancer.1 As Tsc2-/- cells have lost the ability to respond to energy and growth factor deprivation, these cells are unable to properly down regulate cellular biosynthetic processes in response to metabolic stress, and are thus extremely sensitive to glucose deprivation-induced death.2 A central goal of this project is to explore the unique cell survival and metabolic properties of cells with Tsc1 or Tsc2 by screening for compounds that selectively target the Tsc2-/- MEFs by screening both Tsc2-/- and WT MEF cell lines. We hope to better understand these aspects of TSC physiology in order to exploit them for therapeutic benefit.
NCGC Acumen Assay Protocol Summary: For quantitative high throughput analysis of mTORC1 signaling, we developed a cell-based assay for immuno-fluorescence based detection of rpS6 phosphorylation on the Acumen Explorer that will be used a platform for the primary small molecule screen. Mouse embryonic fibroblasts (MEFs) are cultured in 1536-well plates using DMEM + 10% FBS. Twenty-four hrs after plating, test compounds (solubilized in DMSO) are delivered and incubated with the cells for 24 hrs at 37 degree Celsius. Following the incubation, media with compound is aspirated and the cells are fixed in 4% paraformaldehyde (PFA) containing PBS + 0.2% TX-100. Next, PFA is aspirated, cells are washed two times with PBS plus 0.2% TX-100 and the cells are blocked for 1 hr at room temperature (blocking buffer: LiCOR Blocking Buffer plus 0.2% TX-100). […] Cells are washed two times with PBS plus 0.2% TX-100, and stained with 10 uM propidium iodide (PI) for 20-25 minutes for cell number measurement (1:500 dilution of Hoescht staining is also added for IN Cell imaging). The plates are scanned on the Acumen Explorer laser scanning instrument (TTP Labtech) using the 488nm laser for simultaneous excitation of the Alexa-488 and PI. […] The normalized phospho-S6 staining is calculated as the ratio of the integrated Alexa 488 intensity divided by the integrated PI intensity for the single concentration rapamycin control (7.5 nM) and DMSO columns. […] Inhibition of the pathway is defined based on the normalized phospho-S6 intensity in rapamycin treated cells. Active cells are defined as those with a normalized phospho-S6 staining above this threshold, and each treatment is reported as the % positive cells in the well, where thresholds are defined by selecting wells with the highest and lowest signal and differentiating between the % non-active and % active populations. In addition to the pathway specific phospho-S6 endpoint, the number of PI stained cells from the Acumen is recorded as a measure of cell viability. The primary screen was performed with a MEF cell line in a defined genetic background, Tsc2-/-, p53-/- cell line stably transfected with an empty vector control (Tsc2-/- MEF).
Potency is read from the fitted curve at half-maximal effect.

Compound | activity change, negative = inhibition | Potency
CCOc1ccc(CNCc2c(C(=O)O)c(C)n(Cc3cccc(OC)c3)c2C)cc1OC | 0.48% | –
O=C(CC(NCc1cccnc1)C(=O)O)Nc1ccc(O)cc1 (stereo not drawn) | – | 14.7 µM (active)
Clc1ccc(CSc2nncn3c2cc2occc23)cc1 | 0.254% | –
CCN(CC)c1cc(NC2CCCCC2)c2c3c(onc13)-c1ccccc1C2=O | 0.307% | –
CCOc1ccc(N(Cc2ccccc2)C(=O)c2nc(SCC)ncc2Cl)cc1 | -13% | –
Cc1cccc(N2CCN(C3=C(c4ccccc4)C(=O)c4ccccc43)CC2)c1C | -29.1% | –
COc1cccc(Nc2nc3ccccc3c3nncn23)c1 | -4.37% | –
COC(=O)c1cnn(-c2ccc(C(=O)Nc3ccc(OC(F)(F)F)cc3)cc2)c1N | -1.33% | –
Cc1ccc(C)c(N2CCN(CCCNC(=O)Nc3ccc(Cl)cc3)CC2)c1 | – | 18.5 µM (active)
CCOC(=O)c1ccc(NC(=O)c2c(NCc3cccs3)sc3c2CCCC3)cc1 | -12.1% | –
COc1ccc2c(Sc3ccc(C)cc3)c(C(=O)NC(C)c3ccccc3)[nH]c2c1 (stereo not drawn) | -13.1% | –
CCCCOc1ccc(CN2C(=O)C(=O)c3cc(Br)cc(C)c32)cc1OC | – | 9.27 µM (active)
CC(C)(C)c1ccc(OCC(=O)N2CCC(c3nc4ccccc4s3)CC2)cc1 | -9.26% | –
COc1cc2nc(SCC(=O)Nc3ccccc3F)n3nc(-c4ccccc4)nc3c2cc1OC | -0.468% | –
COc1cc(OC)c(NC(=O)N2CC3CCCN3c3ccccc32)cc1Cl (stereo not drawn) | -2.08% | –
O=C(Cn1c(=O)n(-c2ccc(F)cc2)c(=O)c2sc3ccccc3c21)NC1CCCC1 | 6.67% | –
Cc1nn2c(=O)cc(COC(=O)CNC(=O)c3ccc(F)cc3)nc2s1 | -6.97% | –
COc1ccc(C(=O)Nc2nonc2-c2ccc(OC)c(OC)c2)cc1Cl | -29.4% | –
CC(C)S(=O)(=O)c1oc(-c2ccc(F)cc2)nc1S(=O)(=O)c1ccc(F)cc1 | – | 0.521 µM (active)
Cc1ccc(-c2nc(SCc3ccc(Br)cc3)n3[nH]c(=O)cc3n2)cc1 | -2.33% | –
O=C(CSc1oc(-c2ccc(F)cc2)nc1S(=O)(=O)c1ccc(Br)cc1)NC1CCCCC1 | 4.26% | –
Cc1ccc(OCC(=O)Nc2ccc(OCc3cc(=O)n4c(C)csc4n3)cc2)cc1C | -25% | –
CN(C)S(=O)(=O)c1ccc(C(=O)N(Cc2cccnc2)c2nc3c(F)cc(F)cc3s2)cc1 | -8.48% | –
COc1ccc(SCc2cc(=O)c3ccc(C)c(C)c3[nH]2)cc1 | 0.722% | –

Compound | activity change, negative = inhibition | Potency
CC(C)C12CN3CC(C(C)C)(CN(C1)C3c1ccc(OCc3ccccc3)cc1)C2=O (stereo not drawn) | -2.1% | –
CCOc1ccc(N(Cc2ccccc2)C(=O)c2nc(S(C)(=O)=O)ncc2Cl)cc1 | – | 0.736 µM (active)
CC(=O)c1cccc(NC(=O)CSc2nc3c(c(=O)[nH]2)CCC3)c1 | 2.41% | –
COc1cccc(C(=O)Nc2nnc(S(=O)(=O)N3CCOCC3)s2)c1 | 0% | –
COc1ccc(C(=O)Nc2ccc3nc(N4CCCCC4)cc(C)c3c2)cc1OC | – | 13.1 µM (active)
Cc1ccc(NC(=O)c2cc3cc(C)ccc3n2C)cc1 | -1.67% | –
COc1ccc(-c2cc(C(F)(F)F)nc(SCC(=O)N(C)Cc3ccccc3)n2)cc1OC | -5.38% | –
CCC(C)NC(=O)Cn1c(=O)n(-c2ccc(Cl)cc2)c(=O)c2c3c(sc21)CCCC3 (stereo not drawn) | 7.38% | –
CCN1CCN(c2cc(C)c3cc(NC(=O)c4cc(Cl)ccc4OC)ccc3n2)CC1 | – | 2.61 µM (active)
COc1ccc(-c2nn(CC(=O)Nc3ccccc3F)c3c2cnc2ccc(F)cc23)cc1 | 0% | –
CCc1ccc(CNC(=O)C2CCN(c3nn4cc(-c5ccc(F)cc5)nc4s3)CC2)cc1 | 4.71% | –
COc1ccc(-c2nnc(SCC(=O)Nc3ccccc3C)o2)cc1OC | 3.97% | –
CCOc1ccc(C2C(C(=O)Nc3ccc(Cl)cc3)=C(C)Nc3nc(C(F)(F)F)nn32)cc1 (stereo not drawn) | – | 5.85 µM (active)
CC(C)c1ccc(NC(=O)c2ccc(Cn3nc(N4CCN(c5ccccc5)CC4)ccc3=O)o2)cc1 | -11.3% | –
CCOc1ccc(Nc2c(S(=O)(=O)c3ccccc3)cnc3ccccc23)cc1 | -1.31% | –
COc1ccccc1NC(=O)CCC(=O)N1CC(C)Oc2ccc(C)cc21 (stereo not drawn) | -7.46% | –
CCOc1ccc(N(CC)C(=O)c2cc3c(=O)oc4ccccc4c3s2)cc1 | 3.16% | –
CCn1c2ccccc2c2cc(NC(=O)COc3ccc(C)cc3C)ccc21 | -2.08% | –
Cn1nnnc1SCCCNCc1cccc(OCc2ccc(Cl)cc2)c1 | – | 18.5 µM (active)
CCCCN(C)S(=O)(=O)c1ccc(C(=O)Nc2sc3c(c2C(N)=O)CC(C)(C)NC3(C)C)cc1 | 0.0542% | –
Cc1cccc(CNC(=O)c2cnc3sc(N4CCCCC4)nn3c2=O)c1 | 8.89% | –
CCOCCCNC(=O)c1cn(CC)c2ccc(S(=O)(=O)N3CCc4ccccc4C3)cc2c1=O | 0.725% | –
CCOc1ccc(C(=O)/C=C/c2cn(CC(O)CN3CCCCCC3)c3ccccc23)cc1 (stereo not drawn) | – | 14.7 µM (active)
COc1cc(OC)cc(-c2nc3nc(C)c(CCC(=O)Nc4ccccc4)c(C)n3n2)c1 | 2.09% | –
